From PubChem BioAssay (EPA / NIEHS)
Active and inactive are the calls of the source. The calls were made as follows: active = hit-call score of the fitted dose curve at least 0.9, where 1 is the maximum; inactive = score below 0.9.

Legend:
Conditions in all cases: mRNA level, 48 h; actives raise or lower the signal
[1] = read-out: Alkaline Phosphatase, Placental (ALPP) gene, ALPP (gene 250); assay: LTEA_HepaRG_ALPP: Life Technologies and Expression Analysis (LTEA) Assay for Alkaline Phosphatase, Placental (ALPP) gene using HepaRG (AID 2283468);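 as to AC50: differentiated human HepaRG liver cells in serum-free induction medium; ALPP transcript by TaqMan qRT-PCR normalized to ACTB GAPDH and POLR2A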
Method in brief: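 HepaRG, 48 h plating then 48 h dosing, serum-free induction medium, 0.5% DMSO. 8 conc, half-log, max 100 uM, duplicates. Endpoint: ALPP transcript by qRT-PCR, housekeeping-normalized; gain or loss fitted vs DMSO.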

[2] = read-out: Bcl-2 (BAD) gene, BAD (gene 572); assay: LTEA_HepaRG_BAD: Life Technologies and Expression Analysis (LTEA) Assay for Bcl-2 (BAD) gene using HepaRG (AID 2283469)
Method in brief: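 Read-out: qRT-PCR of BAD mRNA, normalized to three housekeeping genes. Human HepaRG cultures got 48 h chemical exposure in 0.5% DMSO, duplicate eight-point half-log series topping at 100 uM. Gain or loss of signal fitted versus DMSO vehicle.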

[3] = read-out: Bcl-2 (BAX) gene, BAX (gene 581); assay: LTEA_HepaRG_BAX: Life Technologies and Expression Analysis (LTEA) Assay for Bcl-2 (BAX) gene using HepaRG (AID 2283470)
Method in brief: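 qRT-PCR read-out of BAX mRNA, normalized to three housekeeping genes, after 48 h chemical exposure of human HepaRG cells in serum-free induction medium; eight-point half-log series, top 100 uM, 0.5% DMSO vehicle; bidirectional fit versus DMSO.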

[4] = read-out: adenosine kinase (ADK) gene, ADK (gene 132); assay: LTEA_HepaRG_ADK: Life Technologies and Expression Analysis (LTEA) Assay for adenosine kinase (ADK) gene using HepaRG (AID 2283471)
Method in brief: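 Read-out is ADK transcript level measured by qRT-PCR and normalised to three housekeeping genes. Cells are human HepaRG, dosed for 48 h at up to 100 uM in 0.5% DMSO. Gain or loss of signal is fitted against DMSO controls.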

[5] = read-out: Alpha-fetoprotein (AFP) gene, AFP (gene 174); assay: LTEA_HepaRG_AFP: Life Technologies and Expression Analysis (LTEA) Assay for Alpha-fetoprotein (AFP) gene using HepaRG (AID 2283472);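 as to AC50: AFP transcript by TaqMan qRT-PCR normalized to ACTB GAPDH and POLR2A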
Method in brief: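 qRT-PCR (Fluidigm TaqMan) readout of AFP transcript, normalized to three housekeeping genes, fitted bidirectionally against 0.5% DMSO baseline. HepaRG cells received chemicals for 48 h in serum-free induction medium, top concentration 100 uM, half-log steps.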

[6] = read-out: Apoptosis regulator Bcl-2 (Homo sapiens) (UniProt P10415); assay: LTEA_HepaRG_BCL2: Life Technologies and Expression Analysis (LTEA) Assay for Bcl-2 gene using HepaRG (AID 2283475);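 also: BCL2 transcript by TaqMan qRT-PCR normalised to ACTB GAPDH and POLR2A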
Method in brief: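 qRT-PCR read-out (Fluidigm TaqMan) of BCL2 transcript, normalised to three housekeeping genes, after 48 h chemical exposure of HepaRG cells; 8-point half-log series, top 100 uM, 0.5% DMSO vehicle. Gain or loss of signal fitted relative to DMSO baseline.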

[7] = read-out: Bcl-2 (BID) gene, BID (gene 637); assay: LTEA_HepaRG_BID: Life Technologies and Expression Analysis (LTEA) Assay for Bcl-2 (BID) gene using HepaRG (AID 2283476)
Method in brief: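 HepaRG, 48 h exposure, 8-pt half-log series, top 100 uM, 0.5% DMSO vehicle, duplicates. Readout: BID mRNA by TaqMan qRT-PCR; housekeeping-normalized; bidirectional curve fit vs DMSO baseline.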

[8] = read-out: Caspase-3 (Homo sapiens) (UniProt P42574); assay: LTEA_HepaRG_CASP3: Life Technologies and Expression Analysis (LTEA) Assay for cysteine-aspartic acid protease (CASP3) using HepaRG (AID 2283477)
Method in brief: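 Read-out is CASP3 mRNA level by TaqMan qRT-PCR in human HepaRG cells after 48 h chemical exposure. Eight half-log concentrations topping at 100 uM were tested in 0.5% DMSO; gain or loss was fitted relative to DMSO.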

[9] = read-out: BCL2L11 (gene 10018); assay: LTEA_HepaRG_BCL2L11: Life Technologies and Expression Analysis (LTEA) Assay for Bcl-2 (BCL2L11) gene using HepaRG (AID 2283473)
Method in brief: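 Read-out is BCL2L11 transcript level by qRT-PCR, normalized to three housekeeping genes and fitted bidirectionally against 0.5% DMSO vehicle. HepaRG cells received chemicals for 48 h in serum-free induction medium, 100 uM down in half-log dilutions.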

[10] = read-out: Apolipoprotein A-V (APOA5) gene, APOA5 (gene 116519); assay: LTEA_HepaRG_APOA5: Life Technologies and Expression Analysis (LTEA) Assay for Apolipoprotein A-V (APOA5) gene using HepaRG (AID 2283474)
Method in brief: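 Readout is APOA5 transcript level by qRT-PCR on Fluidigm dynamic arrays, normalized to three housekeeping genes. HepaRG cultures received chemicals for 48 h at up to 100 uM (half-log steps, 0.5% DMSO), with gain or loss scored relative to DMSO.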

Measured: AC50

Sequence of Caspase-3 (Homo sapiens) (P42574 whole entry, looked up): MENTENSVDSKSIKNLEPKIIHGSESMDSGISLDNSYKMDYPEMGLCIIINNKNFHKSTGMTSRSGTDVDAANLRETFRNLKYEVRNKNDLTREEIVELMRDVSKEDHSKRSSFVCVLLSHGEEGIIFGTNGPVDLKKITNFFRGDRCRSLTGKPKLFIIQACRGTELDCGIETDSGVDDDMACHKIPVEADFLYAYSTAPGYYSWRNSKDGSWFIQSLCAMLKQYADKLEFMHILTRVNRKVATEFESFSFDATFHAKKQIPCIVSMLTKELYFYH
Sequence of Apoptosis regulator Bcl-2 (Homo sapiens) (P10415 whole entry, looked up): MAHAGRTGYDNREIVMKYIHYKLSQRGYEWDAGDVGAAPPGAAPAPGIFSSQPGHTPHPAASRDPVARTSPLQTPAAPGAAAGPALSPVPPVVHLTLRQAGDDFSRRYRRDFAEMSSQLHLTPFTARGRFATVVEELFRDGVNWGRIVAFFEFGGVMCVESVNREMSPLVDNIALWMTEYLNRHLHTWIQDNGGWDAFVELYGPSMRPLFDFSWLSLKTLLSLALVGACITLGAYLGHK

COc1c(Cl)ccc(Cl)c1C(=O)O
inactive: [1] | [2] | [3] | [4] | [5] | [6] | [7] | [8]

CCCN(CCC)C(=O)SCC
inactive: [1] | [2] | [3] | [4] | [5] | [9] | [10] | [6] | [7] | [8]

N[C@@H](Cc1cc(I)c(Oc2ccc(O)c(I)c2)c(I)c1)C(=O)O
inactive: [1] | [2] | [3] | [4] | [9] | [6] | [7] | [8]
active: [5] 40 µM

O=C(c1ccccc1)C1CCCCC1
inactive: [1] | [2] | [3] | [4] | [5] | [10] | [6] | [7] | [8]

O=C(Nc1ccc([N+](=O)[O-])cc1Cl)c1cc(Cl)ccc1O
inactive: [7]
active: [1] 15.9 µM | [2] 3.89 µM | [3] 6.15 µM | [4] 3.07 µM | [5] 20.4 µM | [6] 3.54 µM | [8] 1.89 µM

CC(C)(C)[C@@H](O)[C@@H](Cc1ccc(Cl)cc1)n1cncn1
inactive: [1] | [2] | [3] | [4] | [5] | [9] | [6] | [7] | [8]

OB(O)O
inactive: [1] | [2] | [3] | [4] | [5] | [9] | [6] | [7] | [8]

CC1(C)C(C=C(Cl)Cl)C1C(=O)OCc1cccc(Oc2ccccc2)c1 (stereo not given)
inactive: [1] | [2] | [3] | [4] | [5] | [6] | [7] | [8]

COC(=O)c1ccccc1C(=O)O
inactive: [1] | [2] | [3] | [4] | [5] | [10] | [6] | [7] | [8]

CCCCC(CC)CN1C(=O)C2C3C=CC(C3)C2C1=O (stereo not given)
active: [1] 65.4 µM | [5] 50 µM | [10] 79.3 µM
inactive: [2] | [3] | [4] | [6] | [7] | [8]

CCCCCCC(C)OC(=O)COc1nc(F)c(Cl)c(N)c1Cl (stereo not given)
inactive: [1] | [2] | [3] | [4] | [5] | [9] | [6] | [7] | [8]

CCOC(=O)NCCOc1ccc(Oc2ccccc2)cc1
active: [1] 50 µM | [5] 83.5 µM | [6] 82.1 µM
inactive: [2] | [3] | [4] | [9] | [7] | [8]

CCCCOCCOCCOCc1cc2c(cc1CCC)OCO2
active: [5] 33.3 µM
inactive: [1] | [2] | [3] | [4] | [9] | [6] | [7] | [8]

CN(C)C(=O)Nc1ccc(Cl)c(Cl)c1
active: [5] 50 µM
inactive: [1] | [2] | [3] | [4] | [9] | [10] | [6] | [7] | [8]

N#CSCSc1nc2ccccc2s1
inactive: [2] | [3] | [4] | [5] | [10] | [6] | [7] | [8]
active: [1] 40.3 µM

O=C(O)C1(C(=O)Nc2ccc(Cl)cc2Cl)CC1
inactive: [1] | [2] | [3] | [9] | [6] | [7]
active: [4] 79.4 µM | [5] 65.6 µM | [8] 28.4 µM

CC(C)CCCCCCc1ccc(O)cc1
inactive: [1] | [2] | [3] | [4] | [5] | [9] | [6] | [7] | [8]

CCC(C)OC(=O)N1CCCCC1CCO (stereo not given)
inactive: [1] | [2] | [3] | [4] | [5] | [10] | [6] | [7] | [8]

c1ccc(Nc2ccccc2)cc1
inactive: [1] | [2] | [3] | [4] | [5] | [10] | [6] | [7] | [8]

S=C([S-])NCCNC(=S)[S-].[Mn+2]
active: [4] 0.628 µM | [5] 3.16 µM | [10] 3.64 µM | [8] 0.594 µM
inactive: [1] | [2] | [3] | [9] | [6] | [7]
